# From PubChem BioAssay AID686970 (National Center for Advancing Translational Sciences (NCATS), 2013)
# Out of some 360,000 compounds screened, about 6,000 (1.7%) were called active. About 8% were inconclusive and are not listed. The list comes from a sample in which actives are over-represented; it also holds similar structures and randomly drawn compounds. A call without a number means that no potency is given here. Values without a mark were called inactive. Calls come from the whole dose curve; as a rule, active = well fitted cell-killing curve with a large enough effect; inconclusive = small, poorly fitted or top-dose-only effect, or effect the other way; inactive = flat fitted curve, though single readings scatter.
# Test: qHTS for induction of synthetic lethality in tumor cells producing 2HG: qHTS for the HT-1080-NT fibrosarcoma cell line;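 note: NT is the 2HG producing partner of a matched IDH1 knockdown line; nearly all actives have a fitted effect of over 55% in size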
# Conditions: HT-1080-NT fibrosarcoma viability, CellTiter-Glo ATP luminescence, 48 h; series mostly up to 46.1 µM
# Procedure, shortened: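 A 48-hour cytotoxicity screen used HT-1080-NT cells plated 2 hours before compound delivery. ATP-based CellTiter-Glo luminescence measured viability, normalized to DMSO and no-cell controls.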
# Potency is the fitted concentration of half-maximal effect.
Structure (SMILES),Potency,"activity, negative = less viability"
Cc1cn([C@H]2C[C@H](O)[C@@H](/C=C/C(=O)NCCCc3ccccc3)O2)c(=O)[nH]c1=O,inactive,–
COc1cccc(CNc2nc(C(F)(F)F)nc3ccccc23)c1,23.1 µM (active),–
COCCCn1c(=O)/c(=C/c2ccccc2OC(C)C)s/c1=C(\C#N)C(=O)Nc1ccc(C(=O)O)cc1,inactive,–
COc1ccc(C(O)C(O)(C(=O)OC(C)C)c2ccc(C)cc2)cc1 (stereo unspecified),inactive,–
Cc1ccccc1OCCOc1ccc([N+](=O)[O-])cc1/C=N/n1cnnc1,2.31 µM (active),–
Cc1onc(-c2c(Cl)cccc2Cl)c1C(=O)c1c[nH]c(C(=O)NC2CC2)c1,inactive,–
Cc1ccc(-c2nc3ccc(Cl)cn3c2Cc2ccccc2)cc1,inactive,–
CC1C(=O)N(Cc2cn(CC3CCCCC3)nn2)CCS(=O)(=O)N1Cc1ccc(-c2cccc(N(C)C)c2)cc1 (stereo unspecified),inactive,–
CNC(=O)C[C@H]1C(=O)N(Cc2ccccc2)C[C@@H]1CSC,inactive,–
CCc1nc2ccc(C(=O)N3CCC(O)(Cc4ccccc4)CC3)cn2c1N(C)C(=O)Cc1ccccc1,inactive,–
Cc1cccc(C)c1NC(=O)CNC(=O)c1ccc(N2CCOCC2)c([N+](=O)[O-])c1,inactive,–
COc1cc2c(cc1OC)CN(C(=O)c1cc(=O)c3ccccc3o1)CC2,5.8 µM (active),–
CC1(C)OC(=O)C2=C(C[C@@H](C3CCCC3)O[C@@H]2c2ccc(Cl)cc2)O1,inactive,–
CSc1nnc(NC(=O)c2nc(S(=O)(=O)Cc3ccc(C)cc3)ncc2Cl)s1,7.31 µM (active),–
COc1ccc2[nH]c(C(=O)N/N=C/c3cc(OC)c(OC)c(OC)c3)cc2c1,inactive,–
CCCOc1ccc(/C=N/NC(=O)C2CC2)c(OCCC)c1,inactive,–
Cc1nc(C(F)(F)F)ccc1C(=O)N1CCC1(C)C(=O)NS(=O)(=O)c1ccc(F)cc1F (stereo unspecified),inactive,–
COc1ccc(/C=N/Nc2ccccc2C(=O)O)cc1,inactive,–
O=C(Nc1cccc2ccccc12)NC1CC1,inactive,–
Cc1ccc(C)c(NC(=O)c2ccc3nccnc3c2)c1,inactive,–
COc1ccc(CNC(=O)c2ccc(-c3cccnc3)c3ccoc23)cc1OC,inactive,–

Structure (SMILES),Potency,"activity, negative = less viability"
COc1cccc(/C=C2\SC(=S)N(CCCC(=O)N3CCOCC3)C2=O)c1,inactive,–
COc1cc(C(C)=O)ccc1OC(C)C(=O)Nc1ccc(S(=O)(=O)N2CCCC2)cc1 (stereo unspecified),inactive,–
Cc1cccc(CNC(=O)c2sc(=O)n(Cc3ccccc3C)c2C)c1,inactive,–
COC(=O)C[C@H]1C=C[C@H](NC(=O)c2ccc(F)cc2)[C@@H](CO)O1,inactive,–
COc1ccc2c(CC(=O)N3CCc4cc(OC)c(OC)cc4C3)coc2c1,inactive,–
CCc1nc(C)cn1S(=O)(=O)c1cc(OC)c(C)cc1C,inactive,–
Fc1cccc(Cc2c(-c3ccc(Cl)cc3)nc3ccc(Cl)cn23)c1,inactive,–
O=C(C[C@H]1C[C@@H]2c3cc(NC(=O)C4CCC4)ccc3O[C@@H]2[C@H](CO)O1)NC1CCCCC1,inactive,–
CC1(C(=O)Nc2ccc3c(c2)OCCO3)CSCC(=O)N1CCOc1ccccc1 (stereo unspecified),inactive,–
COc1ccc(C2CC(c3ccccc3)=NN2C(=O)COC(=O)COc2ccccc2)cc1 (stereo unspecified),inactive,–
COc1ccc(CCNC(=O)NS(=O)(=O)c2ccc(C)cc2)cc1OC,inactive,–
Oc1c(C(c2ccccn2)N2CCOCC2)ccc2cccnc12 (stereo unspecified),0.355 µM (active),–
COc1cc(C#Cc2ccc3cc(CCCO)oc(=O)c3c2)cc(OC)c1,4.61 µM (active),–
Cc1oc2c(F)c(F)c(F)c(F)c2c1S(=O)(=O)Nc1cccc(C(F)(F)F)c1,3.26 µM (active),–
Cc1cc(C)c(S(=O)(=O)NN=C2c3ccccc3[C@H]3Cc4csc[n+]4[C@@H]23)c(C)c1,inactive,–
CCCCCCCN=C(C)c1ccccc1O,inactive,–
COc1ccc(Br)c(Cn2c(C)c(C(=O)NCc3cccs3)sc2=O)c1,inactive,–
COc1ccc(-c2ccc(C(=O)NCCN3CCOCC3)c3occc23)c(C)c1,16.4 µM (active),–
CCc1cc(-c2nnn(CCC3COCCO3)c2CC)ccc1-c1cn(Cc2ccc3ccccc3c2)nn1 (stereo unspecified),inactive,–
Cc1ccc(OCC(=O)Nc2ccc(N3CCN(C(=O)c4ccco4)CC3)cc2)c(C)c1,inactive,–
CCn1cc(CN2CCC(C(=O)Nc3cccc(-c4cccc(Cl)c4)c3)CC2)c(C)n1,20.6 µM (active),–

Structure (SMILES),Potency,"activity, negative = less viability"
COCCCNC(=O)c1cccc2c(-c3ccc(O)c(OC)c3)coc12,inactive,–
COCc1[nH]nc2c1C(C1C=CCCC1)C(C#N)=C(N)O2 (stereo unspecified),14.1 µM (active),–
Cc1nc2ccccc2nc1CC(O)(c1ccccc1)c1ccccc1,inactive,–
C[C@@H]1CN([C@H](C)CO)C(=O)c2cc(Br)cnc2O[C@@H]1CN(C)Cc1cncnc1,inactive,–
COc1ccccc1-n1nnnc1S(=O)(=O)Cc1ccc(Cl)cc1,20.6 µM (active),–
COc1ccc2c(c1)c(=Cc1ccc(N(C)C)cc1)c1cc(-c3ccccc3)[n+](C)n12,13 µM (active),–
CCOc1ccc2[nH]c(=S)sc2c1,inactive,–
O=C(Nc1ccccc1F)c1ccc(S(=O)(=O)N2CCCCCC2)cc1,–,-4.83% [at 9.24 µM]
Nc1c(C(=O)Nc2ccc3c(c2)OCCO3)nnn1Cc1ccccc1,inactive,–
O=C(COc1cccc(Cl)c1)NCc1ccccc1,inactive,–
O=C(NCc1ccccc1)C1c2ccccc2OCC(=O)N1CCCN1CCOCC1 (stereo unspecified),inactive,–
Cc1cc2nc(-c3ccco3)c(Cc3cccc(F)c3)n2c(C)c1Br,20.6 µM (active),–
COc1ccc(CCNS(=O)(=O)c2cccc3cccnc23)cc1OC,inactive,–
COc1cc(C(O)c2nc(-c3cnn(C)c3)cs2)ccc1F (stereo unspecified),inactive,–
COC(=O)c1ccc2nc(-c3cccc(Br)c3)c(Cc3ccccc3C(F)(F)F)n2c1,inactive,–
CCC(C)NC(=O)c1ccc(N2CCC3(CC2)OCCO3)c([N+](=O)[O-])c1 (stereo unspecified),inactive,–
Cc1cc(Br)cn2c(Cc3ccccc3C(F)(F)F)c(-c3ccc(Cl)cc3)nc12,inactive,–
CCc1nc2ccc(C(=O)Nc3cc(-c4ccccc4)ccc3OC)cn2c1N(CC)CC(=O)N(C)C,inactive,–
O=C(CSc1nc2cccc(F)c2c(=O)n1-c1ccccc1)Nc1ccc2c(c1)CCC2,inactive,–
